46 sequences from PMC7819943, “Rice protein-binding microarrays: a tool to detect cis-acting elements near promoter regions in rice” can be followed below.

The full ranking holds about 35,000 sequences; the median of “fluorescence intensity (a.u.)” is about 10,000, and the highest 2% start at about 52,000. The sample as a whole holds a higher share of the highest values than the screen did.

This assay deals with T1, OsWOX13 (Oryza sativa, UniProt Q5QMM3 1-267).
T1 sequence: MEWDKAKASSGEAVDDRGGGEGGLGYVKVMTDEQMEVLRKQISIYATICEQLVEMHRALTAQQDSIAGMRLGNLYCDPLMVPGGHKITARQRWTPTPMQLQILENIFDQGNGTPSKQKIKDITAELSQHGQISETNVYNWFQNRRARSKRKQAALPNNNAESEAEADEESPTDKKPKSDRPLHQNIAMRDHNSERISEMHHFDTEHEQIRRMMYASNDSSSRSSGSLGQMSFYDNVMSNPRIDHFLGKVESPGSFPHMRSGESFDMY
Nature of the assay: protein-binding microarray (RPBM); PBS, 2% BSA, 51.3 ng/ul salmon testes DNA, 50 uM zinc acetate, 200 nM TF, 25 C, 1 h; high values mean tight binding. Conditions: protein: recombinant; tags: N-terminal polyhistidine and DsRed monomer fusion (pET32a); label: CyDye5-dUTP incorporated in the synthesized complementary strand; 3' TTTTT single-stranded linker to array surface; dsDNA, one strand shown. The gist of the method: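 Binding signal here means per-feature fluorescence intensity in arbitrary units. The values were read on an Axon 4000B scanner after a custom Agilent array, double-stranded by primer extension with Cy5-dUTP, was incubated with 200 nM protein at 25 °C for 1 h in PBS with 2% BSA, salmon testes DNA and 50 µM zinc acetate, then washed. The proteins were transcription factors with an N-terminal polyhistidine tag and DsRed, expressed in E. coli BL21-CodonPlus and purified on Ni–NTA.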
Regarding “AACCCTAGATTGATTTTGCGTGTGCTGCGTGAAGACGGCACGGAGTCACCTAGTGCAG”, the binding signal was 41400 fluorescence intensity (a.u.).

With “CAACTATTATATAAATTGGCTATTATATTAGCTATAGATGCGGAGTCACCTAGTGCAG”, the binding signal was 11400 fluorescence intensity (a.u.).

For “TCTAATTACTTATTAATTAATTGATTTAATTAAATTAATCCGGAGTCACCTAGTGCAG”, the binding signal was 40400 fluorescence intensity (a.u.).

Turning to “TGTATTCATCATCTAAATTATTGTTCATAAACCTATAGGCCGGAGTCACCTAGTGCAG”, the binding signal is 3420 fluorescence intensity (a.u.).

With “TCTGACCATTATTAATTTCTAGCAACTAGCAATTTTGTGCCGGAGTCACCTAGTGCAG”, the binding signal was 6120 fluorescence intensity (a.u.).

“ACTCCCTATTAATTTCCATCACCTTTACCAAACAAGATATCGGAGTCACCTAGTGCAG”: the binding signal was 6910 fluorescence intensity (a.u.).

Regarding “ACATGTTAATTTTAACATTGACTAATAGTAAGTAGTGAGCCGGAGTCACCTAGTGCAG”, the binding signal is 25000 fluorescence intensity (a.u.).

As for “TCTGATTGCTGTTAGTTGTTGATGAGATGGAGATGGAGATCGGAGTCACCTAGTGCAG”, the binding signal is 39900 fluorescence intensity (a.u.).

As for “TTATCAATCTACATCGTTATAATTTAGTTCCACCGTAATTCGGAGTCACCTAGTGCAG”, the binding signal was 19800 fluorescence intensity (a.u.).

“GGGCCGTGATTGATTTGCTGGCGTGTGTGATTTTCAGCTGCGGAGTCACCTAGTGCAG”: the binding signal is 62900 fluorescence intensity (a.u.).

“ATTAATTAATTAACCTCTAACATTTAACTAATGCAGGTAACGGAGTCACCTAGTGCAG”: the binding signal is 56900 fluorescence intensity (a.u.).

For “AGGAGGCGGGGCGGGGCGGCGGCGGCGGCGGCGGCGCCCGCGGAGTCACCTAGTGCAG”, the binding signal is 5340 fluorescence intensity (a.u.).

As to “ACTTAATTATTGTTATGATTCATTCATGCATAAAGCGGTGCGGAGTCACCTAGTGCAG”, the binding signal was 55700 fluorescence intensity (a.u.).

As for “CTTGATGATTAATCAATTCAATCTTGGCTGTCATGAGAGGCGGAGTCACCTAGTGCAG”, the binding signal is 62000 fluorescence intensity (a.u.).

For “GTGTCGCCAGTGATTGCAGTTTCAGTTCGAAATTTCTCTACGGAGTCACCTAGTGCAG”, the binding signal is 9490 fluorescence intensity (a.u.).

Turning to “AATGAATGACTGTCACAGTTCGATGATGTGACTATATATGCGGAGTCACCTAGTGCAG”, the binding signal was 16600 fluorescence intensity (a.u.).

On to “AACTTAATTAAATTTAAAGCAGTTTGATTTTGACTAAAGTCGGAGTCACCTAGTGCAG”, for which the binding signal was 31800 fluorescence intensity (a.u.).

Turning to “TATGATAAAATTGTTACATCATTTACCAGATGATTTAGAACGGAGTCACCTAGTGCAG”, the binding signal is 7880 fluorescence intensity (a.u.).

Consider “ATAACAGTGATTGATCTGTTAAATATCCGATACGGGTAGGCGGAGTCACCTAGTGCAG”, for which the binding signal was 65200 fluorescence intensity (a.u.).

As to “TTGTTGTTATTTAATAAATTAGGAGATCAAATATGTTATTCGGAGTCACCTAGTGCAG”, the binding signal is 3300 fluorescence intensity (a.u.).

Turning to “TTTGATTTGATTTGATTTGATTGAATTAATTTGAGTCCGACGGAGTCACCTAGTGCAG”, the binding signal was 65400 fluorescence intensity (a.u.).

Consider “TGTTAGATGATAAAACATGATTAATATTTTATGTGTGACTCGGAGTCACCTAGTGCAG”, for which the binding signal was 4360 fluorescence intensity (a.u.).

With “CACTATTAATTGTGCTTAGAGCAAGTTTAATAGTGTAGCCCGGAGTCACCTAGTGCAG”, the binding signal is 9860 fluorescence intensity (a.u.).

As for “GAGGGCAAGGCCCAGGGAAGCATATCTTGATAGTCGATATCGGAGTCACCTAGTGCAG”, the binding signal is 65500 fluorescence intensity (a.u.).

On to “TTTGATTTGGGAAAGATAATATATCTTGCTACTTTGTCTTCGGAGTCACCTAGTGCAG”, for which the binding signal is 18200 fluorescence intensity (a.u.).

Turning to “CATGTCTCAATAAATTGATCGTTGGCAAAATCGGTTAGTCCGGAGTCACCTAGTGCAG”, the binding signal is 4980 fluorescence intensity (a.u.).

As to “GAATCTTGAAATTGAGCTGATTAATTTTCTTCTTGTTGAGCGGAGTCACCTAGTGCAG”, the binding signal was 11800 fluorescence intensity (a.u.).

As to “AAAATTCATGATTGATTTTGTAGTGGATCAACCTTGCCAACGGAGTCACCTAGTGCAG”, the binding signal is 52400 fluorescence intensity (a.u.).

On to “CATAAATCATTTCTTTTGTTTTCAAACTAAGCATATTTGACGGAGTCACCTAGTGCAG”, for which the binding signal was 4540 fluorescence intensity (a.u.).

On to “TATAACTAAAATTATATTTGTAAGTTTAGTTGATATGACACGGAGTCACCTAGTGCAG”, for which the binding signal is 6390 fluorescence intensity (a.u.).

Turning to “GTTTGATTGCACATTATGTCCTTGGAGTTCTTCAACATAGCGGAGTCACCTAGTGCAG”, the binding signal was 55700 fluorescence intensity (a.u.).

“ATTTGAATAATTAGGGAGTCTATGAACAGAAACATAGACCCGGAGTCACCTAGTGCAG”: the binding signal was 6000 fluorescence intensity (a.u.).

As to “TGTATTTGATTGAAACTGTTCATACTATAAACATGCTGGGCGGAGTCACCTAGTGCAG”, the binding signal is 57900 fluorescence intensity (a.u.).

With “AGATAATTTAATTGTTAACCATGTATGGCTGTAAGGGTATCGGAGTCACCTAGTGCAG”, the binding signal is 43900 fluorescence intensity (a.u.).

Regarding “AATTATTGATTTGATGAAACTAATTTAGTATTATAAAGAGCGGAGTCACCTAGTGCAG”, the binding signal was 51000 fluorescence intensity (a.u.).

For the sequence “CAAACAAGCCAGCTCAATCAATCATCGAGCTAGCTGAGCTCGGAGTCACCTAGTGCAG”, the binding signal was 8080 fluorescence intensity (a.u.).

As for “TTAGATAGATTAATATGTGATAGATCTTCACAAACAGACACGGAGTCACCTAGTGCAG”, the binding signal was 54900 fluorescence intensity (a.u.).

As to “GGGGATAATTTTGTAGCTCGATGACAAGTTGATTTGGTGTCGGAGTCACCTAGTGCAG”, the binding signal was 19200 fluorescence intensity (a.u.).

Turning to “CATTAAGAGTGATTGAATCTTGTTCTAAACATTAACTTTTCGGAGTCACCTAGTGCAG”, the binding signal is 26300 fluorescence intensity (a.u.).

Consider “CTCTCTAGTAATTATCCATGTGCTCGTCTGGTTGGATTGGCGGAGTCACCTAGTGCAG”, for which the binding signal was 5240 fluorescence intensity (a.u.).

For the sequence “TATAATAATTAAAACTCAATCAATCATACGTTAATAGCACCGGAGTCACCTAGTGCAG”, the binding signal is 20000 fluorescence intensity (a.u.).

For the sequence “AACGTATTTGGCCCAATTAAGTATATACATATGTAATGCGCGGAGTCACCTAGTGCAG”, the binding signal was 3420 fluorescence intensity (a.u.).

“CCATTAAATGCACAATGACACAATTTGAGGATCAGTTTAGCGGAGTCACCTAGTGCAG”: the binding signal is 3340 fluorescence intensity (a.u.).

In the case of “CAAAACTGAGTACATTGGATTGGACCATCTAAAAGGAAATCGGAGTCACCTAGTGCAG”, the binding signal was 4580 fluorescence intensity (a.u.).

With “GCAGCTGACAGATGGAGGGATGTTCAGGATGTCCGGAGAACGGAGTCACCTAGTGCAG”, the binding signal was 3250 fluorescence intensity (a.u.).

As for “TCTACTAATTTAAAGTTGCAGTGTTCCTCCTCCCTCCTACCGGAGTCACCTAGTGCAG”, the binding signal is 10700 fluorescence intensity (a.u.).
